# Results taken from paper PMC11062922 (Nature Chemical Biology, 2023).
# Read-outs that look alike come from different tables or passages of the source.
# Tests used:
# Parameters in all cases: species or system human, MV4-11 + K-562 + COLO205 + SK-N-BE2 + OVCAR-8
# CSNK1D = conditions: read-out: apparent Kd, n = 1
# CSNK1E = conditions: read-out: apparent Kd, n = 1
# MAPK14 = conditions: read-out: apparent Kd, n = 1
# MAPKAPK2 = conditions: read-out: apparent Kd, n = 1
# MAP2K2 = conditions: read-out: apparent Kd; compound concentrations:100 nM and 1000 nM (sheet 'Samples'); n = 1
# MAPK11 = conditions: read-out: apparent Kd, n = 1
# RAB6A;RAB6B = conditions: read-out: apparent Kd; compound concentrations:100 nM and 1000 nM (sheet 'Samples'); n = 1
# CSNK1A1 = conditions: read-out: apparent Kd; compound concentrations: 100 nM and 1000 nM (sheet 'Samples'), CATDS: 0.102503652768427; n = 1
# DJA1 = test system: T1, DJA1; conditions: read-out: apparent Kd; compound concentrations: 100 nM and 1000 nM (sheet 'Samples'), CATDS: 7.1447025322651805E-2; n = 1
# T1 construct: gene DNAJA1
# MAPK10 = conditions: read-out: apparent Kd; compound concentrations: 100 nM and 1000 nM (sheet 'Samples'), CATDS: 7.1245555578464306E-2; n = 1
# NQO2 = conditions: read-out: apparent Kd; compound concentrations: 100 nM and 1000 nM (sheet 'Samples'), CATDS: 7.6337001924779102E-2; n = 1
# CLK4 = conditions: read-out: apparent Kd; compound concentrations: 100 nM and 1000 nM (sheet 'Samples'), CATDS: 0.20208548416979799; n = 1
# CSNK2A1;CSNK2A3 = conditions: read-out: apparent Kd; compound concentrations: 100 nM and 1000 nM (sheet 'Samples'), CATDS: 0.28521766566088902; n = 1
# CSNK2A2 = conditions: read-out: apparent Kd; compound concentrations: 100 nM and 1000 nM (sheet 'Samples'), CATDS: 0.32436684951211903; n = 1
# DYRK1A = conditions: read-out: apparent Kd; compound concentrations: 100 nM and 1000 nM (sheet 'Samples'), CATDS: 0.224085831089785; n = 1
# COX5A = conditions: read-out: apparent Kd; compound concentrations: 100 nM and 1000 nM (sheet 'Samples'), CATDS: 4.1546789230528999E-2; n = 1
# GSK3A = conditions: read-out: apparent Kd; compound concentrations: 100 nM and 1000 nM (sheet 'Samples'), CATDS: 6.2645628894546598E-2; n = 1
# GSK3B = conditions: read-out: apparent Kd; compound concentrations: 100 nM and 1000 nM (sheet 'Samples'), CATDS: 5.5933303342936301E-2; n = 1
# GTPBP4 = conditions: read-out: apparent Kd; compound concentrations: 100 nM and 1000 nM (sheet 'Samples'), CATDS: 4.05365212601312E-2; n = 1
# LATS1 = conditions: read-out: apparent Kd; compound concentrations: 100 nM and 1000 nM (sheet 'Samples'), CATDS: 6.4509671540351102E-2; n = 1
# PAK4 = conditions: read-out: apparent Kd; compound concentrations: 100 nM and 1000 nM (sheet 'Samples'), CATDS: 5.9667413912450298E-2; n = 1
# PAK6 = conditions: read-out: apparent Kd; compound concentrations: 100 nM and 1000 nM (sheet 'Samples'), CATDS: 9.5972545463879802E-2; n = 1
# PKN1 = conditions: read-out: apparent Kd; compound concentrations: 100 nM and 1000 nM (sheet 'Samples'), CATDS: 5.7657473805166601E-2; n = 1
# PKN2 = conditions: read-out: apparent Kd; compound concentrations: 100 nM and 1000 nM (sheet 'Samples'), CATDS: 4.3276435854429397E-2; n = 1
# PRKACA = conditions: read-out: apparent Kd; compound concentrations: 100 nM and 1000 nM (sheet 'Samples'), CATDS: 0.169432353175829; n = 1
# PRKACB = conditions: read-out: apparent Kd; compound concentrations: 100 nM and 1000 nM (sheet 'Samples'), CATDS: 0.14426679409785001; n = 1
# PRKCD = conditions: read-out: apparent Kd; compound concentrations: 100 nM and 1000 nM (sheet 'Samples'), CATDS: 4.3301317069520798E-2; n = 1
# PRKCQ = conditions: read-out: apparent Kd; compound concentrations: 100 nM and 1000 nM (sheet 'Samples'), CATDS: 0.16159232019623801; n = 1
# PRKG1 = conditions: read-out: apparent Kd; compound concentrations: 100 nM and 1000 nM (sheet 'Samples'), CATDS: 5.6874913121809097E-2; n = 1
# PRKX = conditions: read-out: apparent Kd; compound concentrations: 100 nM and 1000 nM (sheet 'Samples'), CATDS: 0.106921293671462; n = 1
# ROCK2 = conditions: read-out: apparent Kd; compound concentrations: 100 nM and 1000 nM (sheet 'Samples'), CATDS: 4.7086778656787398E-2; n = 1
# [1] = compound concentrations:100 nM and 1000 nM (sheet 'Samples')
structure (smiles),measurement,setting,value
NC(=O)Cc1ccccc1Oc1nccc(-c2c(-c3ccc(F)cc3)ncn2C2CCNCC2)n1 [SB-264865],potency estimated from few doses,CSNK1D; [1],1300 nM
same,potency estimated from few doses,CSNK1E; [1],2030 nM
same,potency estimated from few doses,MAPK14; [1],418 nM
same,potency estimated from few doses,MAPKAPK2; [1],503 nM
CCc1ccc(Oc2nccc(-c3c(-c4ccc(F)cc4)ncn3C3CCNCC3)n2)cc1 [SB-242719],potency estimated from few doses,CSNK1D; [1],419 nM
same,potency estimated from few doses,CSNK1E; [1],760 nM
same,potency estimated from few doses,MAP2K2,2280 nM
same,potency estimated from few doses,MAPK11; [1],779 nM
same,potency estimated from few doses,MAPK14; [1],24.4 nM
same,potency estimated from few doses,MAPKAPK2; [1],13.3 nM
same,potency estimated from few doses,RAB6A;RAB6B,1360 nM
CCOc1nccc(-c2c(-c3ccc(F)cc3)ncn2C2CCNCC2)n1 [SB-249175],potency estimated from few doses,CSNK1A1,294 nM
same,potency estimated from few doses,"CSNK1D; compound concentrations: 100 nM and 1000 nM (sheet 'Samples'), CATDS: 0.31219473795395603",16.6 nM
same,potency estimated from few doses,"CSNK1E; compound concentrations: 100 nM and 1000 nM (sheet 'Samples'), CATDS: 0.18119769412776501",46.9 nM
same,potency estimated from few doses,DJA1,1630 nM
same,potency estimated from few doses,MAPK10,1660 nM
same,potency estimated from few doses,"MAPK11; compound concentrations: 100 nM and 1000 nM (sheet 'Samples'), CATDS: 7.9204394656965396E-2",935 nM
same,potency estimated from few doses,"MAPK14; compound concentrations: 100 nM and 1000 nM (sheet 'Samples'), CATDS: 0.21634918417803001",31.9 nM
same,potency estimated from few doses,"MAPKAPK2; compound concentrations: 100 nM and 1000 nM (sheet 'Samples'), CATDS: 0.24140517483875701",25.8 nM
same,potency estimated from few doses,NQO2,1130 nM
N=C1N=C(N)S/C1=C\c1ccc2ncccc2c1 [RO4509407-000],potency estimated from few doses,CLK4,1310 nM
same,potency estimated from few doses,CSNK2A1;CSNK2A3,612 nM
same,potency estimated from few doses,CSNK2A2,488 nM
same,potency estimated from few doses,DYRK1A,1010 nM
CCn1c(-c2nonc2N)nc2c(C#CC(C)(C)O)nc(OC[C@H](N)c3ccccc3)cc21 [GSK943949A],potency estimated from few doses,COX5A,1670 nM
same,potency estimated from few doses,GSK3A,424 nM
same,potency estimated from few doses,GSK3B,576 nM
same,potency estimated from few doses,GTPBP4,1880 nM
same,potency estimated from few doses,LATS1,394 nM
same,potency estimated from few doses,PAK4,482 nM
same,potency estimated from few doses,PAK6,167 nM
same,potency estimated from few doses,PKN1,529 nM
same,potency estimated from few doses,PKN2,1390 nM
same,potency estimated from few doses,PRKACA,64.8 nM
same,potency estimated from few doses,PRKACB,82.7 nM
same,potency estimated from few doses,PRKCD,1390 nM
same,potency estimated from few doses,PRKCQ,69.5 nM
same,potency estimated from few doses,PRKG1,549 nM
same,potency estimated from few doses,PRKX,137 nM
same,potency estimated from few doses,ROCK2,999 nM
